These results are taken from ChEMBL document CHEMBL3988442, “University of Dundee, Small-Polar-MMV Screening Library” (2021).

Common to all, as to parameters: scale not given: direction of the effect not stated beside the values
The target of test [1] is Protein translocase subunit SecA (Escherichia coli (strain K12)) (UniProt P10408). Nature of the test: Assay to Identify E. coli SecA ATPase Inhibitors. As to conditions: 30 µM. It counts as functional.
Test [2] has as its target T1, Ubiquitin-activating enzyme e1, putative (Leishmania donovani (strain BPK282A1)) (UniProt E9BSI1).
T1 sequence (whole entry): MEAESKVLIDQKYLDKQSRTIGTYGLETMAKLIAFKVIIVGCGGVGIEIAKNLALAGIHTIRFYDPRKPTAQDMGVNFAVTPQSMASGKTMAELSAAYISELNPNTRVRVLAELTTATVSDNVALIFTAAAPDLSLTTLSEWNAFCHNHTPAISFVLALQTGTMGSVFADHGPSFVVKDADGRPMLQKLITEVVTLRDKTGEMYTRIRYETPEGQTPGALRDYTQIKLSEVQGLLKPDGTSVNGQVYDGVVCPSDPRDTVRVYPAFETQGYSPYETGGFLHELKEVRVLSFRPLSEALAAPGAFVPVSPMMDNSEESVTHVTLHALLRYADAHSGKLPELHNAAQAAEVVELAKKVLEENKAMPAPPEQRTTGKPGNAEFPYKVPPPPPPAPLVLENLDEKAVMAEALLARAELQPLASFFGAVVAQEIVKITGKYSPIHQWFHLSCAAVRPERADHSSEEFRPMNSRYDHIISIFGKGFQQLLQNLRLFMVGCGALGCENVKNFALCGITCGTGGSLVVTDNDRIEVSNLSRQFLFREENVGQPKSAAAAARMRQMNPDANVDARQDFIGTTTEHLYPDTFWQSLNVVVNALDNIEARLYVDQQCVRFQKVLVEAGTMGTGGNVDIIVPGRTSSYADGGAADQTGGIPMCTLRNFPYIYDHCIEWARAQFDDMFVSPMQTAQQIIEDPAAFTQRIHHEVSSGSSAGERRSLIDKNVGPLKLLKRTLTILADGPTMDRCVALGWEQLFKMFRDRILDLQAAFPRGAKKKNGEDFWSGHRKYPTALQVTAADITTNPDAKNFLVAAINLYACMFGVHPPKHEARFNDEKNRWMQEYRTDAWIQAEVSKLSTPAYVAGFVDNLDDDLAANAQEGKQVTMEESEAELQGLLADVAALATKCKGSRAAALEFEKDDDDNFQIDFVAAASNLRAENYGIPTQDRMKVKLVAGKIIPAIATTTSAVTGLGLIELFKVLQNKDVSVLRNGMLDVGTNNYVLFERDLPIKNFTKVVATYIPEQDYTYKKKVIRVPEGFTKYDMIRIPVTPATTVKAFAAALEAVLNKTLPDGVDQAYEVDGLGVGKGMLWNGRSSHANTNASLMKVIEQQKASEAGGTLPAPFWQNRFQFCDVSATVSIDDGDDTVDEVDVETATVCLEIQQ
As to the kind of experiment: Leishmania donovani Ubiquitin Activating Enzyme (LdE1). Type of test: functional. The note with it: 30 µM.

For test [3], the target named is AMP-activated protein kinase, AMPK (Homo sapiens) (UniProt P54646+O43741+P54619+Q9UGJ0+Q9Y478+Q13131+Q9UGI9). As to the kind of experiment: AMP-dependent Kinase enzyme assay. An in vitro enzyme assay that detects ADP turnover that is directly proportional to AMPK activity. This uses naive AMPK that is activated during the assay with MK-8722. Type of test: functional. The note with it: 30 µM.

Test [4] deals with Sialic acid-binding Ig-like lectin 9 (Homo sapiens) (UniProt Q9Y336). As to the kind of experiment: Hs-Siglec9 ALPHAscreen SOP 20170721. The note with it: 10 µM.
The subject of the next test is Trypanosoma cruzi. Nature of the test: Trypanosoma cruzi phosphomannomutase and mannose-1-phosphate guanylyltransferase assay. It counts as functional. As to conditions: 10 µM.
In test [5] the target is T2, Arginase-2, mitochondrial (Homo sapiens) (UniProt P78540).
T2 sequence (whole entry): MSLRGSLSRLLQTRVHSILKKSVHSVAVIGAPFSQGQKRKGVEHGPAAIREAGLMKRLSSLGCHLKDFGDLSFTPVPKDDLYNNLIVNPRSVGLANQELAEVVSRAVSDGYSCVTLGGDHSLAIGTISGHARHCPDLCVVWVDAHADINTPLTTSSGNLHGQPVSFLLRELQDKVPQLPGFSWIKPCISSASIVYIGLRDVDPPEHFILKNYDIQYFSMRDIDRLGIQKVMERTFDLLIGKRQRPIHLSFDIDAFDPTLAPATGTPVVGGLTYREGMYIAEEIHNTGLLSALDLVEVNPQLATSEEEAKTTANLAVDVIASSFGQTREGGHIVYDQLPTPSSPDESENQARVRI
As to the kind of experiment: in vitro enzyme assay to detect the production of urea directly proportional to the activity of Arginase II. Note: in the data most compounds retested in dose-response had high values. It counts as functional. The note with it: 33.3 µM.

In test [6] the target is T3, Proteasome subunit beta (Trypanosoma cruzi) (UniProt O96673).
T3 sequence (whole entry): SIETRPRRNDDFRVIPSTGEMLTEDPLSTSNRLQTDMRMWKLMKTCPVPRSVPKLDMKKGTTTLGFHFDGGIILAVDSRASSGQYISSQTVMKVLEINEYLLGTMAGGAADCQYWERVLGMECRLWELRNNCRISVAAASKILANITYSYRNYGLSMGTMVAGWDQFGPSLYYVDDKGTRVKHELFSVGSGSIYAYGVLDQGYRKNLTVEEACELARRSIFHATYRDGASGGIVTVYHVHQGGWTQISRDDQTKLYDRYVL
Nature of the test: Trypanosoma cruzi proteasome chymotrypsin-like activity (TcProtChymo) assay. Note: in the data most compounds retested in dose-response had high values. It counts as functional. As to conditions: 9.37 µM.

A further test is filed under the species Homo sapiens. As to the kind of experiment: To identify inhibition of the IFN signalling (Jak-Stat) pathway via expression of an eGFP reporter gene under the control of an IFN-stimulated response element (ISRE) containing MxA promoter. It counts as functional. As to conditions: 30 µM. A general note: Reporter assays use an easily measured gene product as a stand-in for the process of interest.

Test [7] concerns the target T4, Tyrosyl-tRNA synthetase, putative (Trypanosoma cruzi (strain CL Brener)) (UniProt Q4DSP6).
T4 sequence (whole entry): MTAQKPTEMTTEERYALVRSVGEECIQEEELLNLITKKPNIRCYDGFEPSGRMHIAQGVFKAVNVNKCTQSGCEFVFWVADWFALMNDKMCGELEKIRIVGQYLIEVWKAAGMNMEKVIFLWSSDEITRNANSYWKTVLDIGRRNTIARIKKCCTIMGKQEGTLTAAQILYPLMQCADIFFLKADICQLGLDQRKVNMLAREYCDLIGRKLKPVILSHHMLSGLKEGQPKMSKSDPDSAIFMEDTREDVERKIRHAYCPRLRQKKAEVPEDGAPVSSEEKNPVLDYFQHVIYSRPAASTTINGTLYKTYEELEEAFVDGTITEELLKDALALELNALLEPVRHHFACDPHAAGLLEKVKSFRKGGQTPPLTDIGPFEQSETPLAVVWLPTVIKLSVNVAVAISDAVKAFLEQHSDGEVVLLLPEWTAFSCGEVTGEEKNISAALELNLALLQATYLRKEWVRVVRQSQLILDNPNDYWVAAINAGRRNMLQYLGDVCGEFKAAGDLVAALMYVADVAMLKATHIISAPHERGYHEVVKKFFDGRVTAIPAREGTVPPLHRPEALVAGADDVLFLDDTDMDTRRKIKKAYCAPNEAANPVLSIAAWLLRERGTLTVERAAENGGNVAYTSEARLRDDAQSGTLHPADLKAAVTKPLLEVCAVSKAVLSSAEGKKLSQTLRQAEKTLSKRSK
As to the kind of experiment: Trypanosoma cruzi tyrosyl tRNA synthetase (TcYRS) _High Tyrosine SOP. Note: in the data most compounds retested in dose-response had high values. Type of test: functional. The note with it: 30 µM.

Test [8] concerns the target T4, Tyrosyl-tRNA synthetase, putative (Trypanosoma cruzi (strain CL Brener)). As to the kind of experiment: Trypanosoma cruzi tyrosyl tRNA synthetase (TcYRS) SOP. It counts as functional. As to conditions: 30 µM.
In test [9] the target is Chromo domain-containing protein 1 (Saccharomyces cerevisiae (strain ATCC 204508 / S288c) (Baker's yeast)) (UniProt P32657). As to the kind of experiment: ScCHD-1 Enzyme Inhibition Assay. Note: in the data most compounds retested in dose-response had high values. The note with it: 30 µM. Type of test: functional.

For part of these data: Potency and affinity values are given separately.

Protein translocase subunit SecA (Escherichia coli (strain K12)), sequence (P10408 whole entry): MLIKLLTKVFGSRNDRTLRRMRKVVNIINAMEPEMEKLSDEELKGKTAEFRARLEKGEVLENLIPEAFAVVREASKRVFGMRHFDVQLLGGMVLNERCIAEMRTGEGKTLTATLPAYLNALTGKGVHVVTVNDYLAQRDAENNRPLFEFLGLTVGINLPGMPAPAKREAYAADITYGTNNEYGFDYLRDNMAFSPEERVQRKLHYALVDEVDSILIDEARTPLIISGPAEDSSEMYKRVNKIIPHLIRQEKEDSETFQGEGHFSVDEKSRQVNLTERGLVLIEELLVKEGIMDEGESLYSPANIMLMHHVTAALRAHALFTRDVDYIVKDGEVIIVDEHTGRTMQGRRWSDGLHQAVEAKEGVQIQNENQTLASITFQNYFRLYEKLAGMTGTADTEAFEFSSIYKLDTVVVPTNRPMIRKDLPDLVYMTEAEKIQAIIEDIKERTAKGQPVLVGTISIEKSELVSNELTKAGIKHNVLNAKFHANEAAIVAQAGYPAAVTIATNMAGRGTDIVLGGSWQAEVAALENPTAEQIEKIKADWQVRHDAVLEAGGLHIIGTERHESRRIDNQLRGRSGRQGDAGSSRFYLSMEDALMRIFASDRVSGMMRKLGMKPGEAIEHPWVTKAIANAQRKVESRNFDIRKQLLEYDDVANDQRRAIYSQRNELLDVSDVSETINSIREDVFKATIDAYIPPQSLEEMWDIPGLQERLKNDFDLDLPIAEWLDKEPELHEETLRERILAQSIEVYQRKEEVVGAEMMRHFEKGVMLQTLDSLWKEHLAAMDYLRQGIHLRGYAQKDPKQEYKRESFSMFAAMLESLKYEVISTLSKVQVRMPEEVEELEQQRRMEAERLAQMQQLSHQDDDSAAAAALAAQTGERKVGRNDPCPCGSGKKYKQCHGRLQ
Sialic acid-binding Ig-like lectin 9 (Homo sapiens), sequence (Q9Y336 whole entry): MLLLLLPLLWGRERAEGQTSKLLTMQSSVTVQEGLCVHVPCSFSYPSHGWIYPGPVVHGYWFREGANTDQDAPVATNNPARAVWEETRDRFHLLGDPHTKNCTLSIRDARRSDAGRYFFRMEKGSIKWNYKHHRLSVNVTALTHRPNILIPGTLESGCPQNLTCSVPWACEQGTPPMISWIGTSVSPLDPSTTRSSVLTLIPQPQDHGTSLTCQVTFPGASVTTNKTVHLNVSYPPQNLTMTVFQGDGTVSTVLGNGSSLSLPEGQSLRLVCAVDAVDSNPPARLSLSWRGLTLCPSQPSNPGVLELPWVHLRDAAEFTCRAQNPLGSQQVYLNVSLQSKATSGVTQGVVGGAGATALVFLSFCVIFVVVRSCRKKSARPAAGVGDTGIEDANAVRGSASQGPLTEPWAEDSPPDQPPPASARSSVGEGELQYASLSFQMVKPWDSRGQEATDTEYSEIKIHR
Chromo domain-containing protein 1 (Saccharomyces cerevisiae (strain ATCC 204508 / S288c) (Baker's yeast)), sequence (P32657 whole entry, the tested form may be a part): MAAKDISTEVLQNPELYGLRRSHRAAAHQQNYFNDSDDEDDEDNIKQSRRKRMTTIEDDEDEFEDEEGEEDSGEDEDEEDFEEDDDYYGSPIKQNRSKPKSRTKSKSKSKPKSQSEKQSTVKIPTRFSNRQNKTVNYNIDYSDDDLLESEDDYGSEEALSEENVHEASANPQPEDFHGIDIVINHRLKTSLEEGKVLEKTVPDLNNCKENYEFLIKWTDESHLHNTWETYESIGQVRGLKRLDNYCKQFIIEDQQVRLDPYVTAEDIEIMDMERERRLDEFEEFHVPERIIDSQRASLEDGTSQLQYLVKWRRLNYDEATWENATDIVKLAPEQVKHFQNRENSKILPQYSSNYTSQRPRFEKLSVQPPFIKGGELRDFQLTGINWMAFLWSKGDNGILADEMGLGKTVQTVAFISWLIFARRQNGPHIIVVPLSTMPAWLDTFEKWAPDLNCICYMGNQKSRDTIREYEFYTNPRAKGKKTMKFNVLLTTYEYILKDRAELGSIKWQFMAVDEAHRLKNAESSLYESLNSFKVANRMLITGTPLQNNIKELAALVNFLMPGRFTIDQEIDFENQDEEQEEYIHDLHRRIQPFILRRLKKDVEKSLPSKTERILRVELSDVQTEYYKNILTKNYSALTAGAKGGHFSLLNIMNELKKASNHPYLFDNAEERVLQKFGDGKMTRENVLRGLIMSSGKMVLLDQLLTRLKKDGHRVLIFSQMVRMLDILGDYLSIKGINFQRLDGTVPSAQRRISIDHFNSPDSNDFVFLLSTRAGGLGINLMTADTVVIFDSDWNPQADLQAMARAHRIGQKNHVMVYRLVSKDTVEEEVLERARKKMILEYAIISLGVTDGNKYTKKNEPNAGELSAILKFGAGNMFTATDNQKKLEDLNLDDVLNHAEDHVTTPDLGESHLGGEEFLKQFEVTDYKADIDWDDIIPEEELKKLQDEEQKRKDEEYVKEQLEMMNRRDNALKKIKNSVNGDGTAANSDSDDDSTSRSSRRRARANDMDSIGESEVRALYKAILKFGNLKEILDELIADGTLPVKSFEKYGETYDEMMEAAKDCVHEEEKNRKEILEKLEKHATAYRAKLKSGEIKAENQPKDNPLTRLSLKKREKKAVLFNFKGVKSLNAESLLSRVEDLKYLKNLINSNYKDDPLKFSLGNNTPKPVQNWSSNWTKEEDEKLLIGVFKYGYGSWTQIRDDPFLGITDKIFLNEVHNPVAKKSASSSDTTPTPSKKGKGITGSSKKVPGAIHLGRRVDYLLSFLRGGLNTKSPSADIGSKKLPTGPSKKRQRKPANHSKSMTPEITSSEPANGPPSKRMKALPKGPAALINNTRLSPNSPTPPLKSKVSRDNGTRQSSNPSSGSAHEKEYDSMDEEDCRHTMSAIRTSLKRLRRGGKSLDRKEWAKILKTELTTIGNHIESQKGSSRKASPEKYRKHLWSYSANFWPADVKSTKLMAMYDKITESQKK

For `CC(C)Oc1ccccc1CNC(=O)N1CCC(n2cncn2)CC1`, the Percent Effect in test [1] is -9.7%; in test [2] it was 11.4%; in [3] it was -5.06%; in test [4] it was -3.04%; in the test on Trypanosoma cruzi it was 3.79%; in test [5], -2.37%. For the same compound, the Percent Effect in test [6] was 17.3%; in the test listed under Homo sapiens it was 7.86%; in [7], 5.21%; in test [8] it was 12.7%; in [9] it was -29.4%.
`CCCN(CC(=O)NC)C(=O)c1ccc(-c2ccsc2)nc1C`: the Percent Effect in test [1] was -1.19%; in test [2] it was 6.94%; in [3], -2.8%; in [4] it was 10.6%; in the test on Trypanosoma cruzi it was 4.76%; in test [5], 36.2%. The Percent Effect in [6] came to 17.9%; in the test listed under Homo sapiens, 12.1%; in test [7] it was 7.37%; in test [8] it was 17.9%; in test [9] it was 91%.
As for `Cc1cccc(CN(C)Cc2nc3c(cnn3C)c(=O)[nH]2)c1`, the Percent Effect in test [1] is -3.57%; in test [2], 21.1%; in test [3] it was -0.412%; in test [4], -12.2%; with Trypanosoma cruzi, -5.51%; in test [5] it was -5.04%. Besides, the Percent Effect in test [6] is 3.3%; in the test filed under Homo sapiens, -2.73%; in test [7], 8.37%; in [8] it was 23.5%; in [9], -7.57%.
In the case of `O=C(C1CCC1)N1CCC2(COCc3cnc(N4CCOCC4)nc32)C1` (centres undefined), the Percent Effect in [1] is 2.09%; in test [2] it was 13.3%; in test [3], -2.58%; in test [4], -6.19%; in the test on Trypanosoma cruzi, 0.772%; in test [5], -59.7%. For the same compound, the Percent Effect is 9.23% in test [6]; -2.75% in the test filed under Homo sapiens; 2.08% in test [7]; 12.5% in test [8]; -9.27% in [9].
`COC(=O)c1ccc2ccn(CC3CCNC3)c(=O)c2c1` (centres undefined): the Percent Effect in [1] is -1.56%; in [2] it was 24.7%; in test [3], -24.1%; in [4], 16.4%; in the test on Trypanosoma cruzi, 4.31%; in [5] it was 2.27%. For the same compound, the Percent Effect is 21.8% in test [6]; 6.65% in the test filed under Homo sapiens; 6.45% in test [7]; 20% in test [8]; -5.95% in [9].
As for `Cc1ccc(CN2CCOC3(CCCN(C(=O)c4ccco4)C3)C2)s1` (centres undefined), the Percent Effect was -0.789% in [1]; 15.6% in [2]; -0.0266% in [3]; 8.56% in [4]; 5.41% in the test with Trypanosoma cruzi; -19.3% in test [5]. Further, the Percent Effect was 17.6% in test [6]; -8.94% in the test filed under Homo sapiens; 6.45% in [7]; 13.6% in test [8]; -2.11% in [9].
For `CCOC(=O)C1CCCN(c2ccc(-c3nc(C)no3)cn2)C1` (centres undefined), the Percent Effect in test [1] is -4.99%; in test [2] it was 8%; in [3], -4.16%; in test [4], 19.1%; in the test with Trypanosoma cruzi, 5.36%; in [5], 6.25%. In addition, the Percent Effect in test [6] was 0%; in the test filed under Homo sapiens, 1.88%; in test [7], 3.83%; in test [8], 11.1%; in [9] it was -6.07%.
In the case of `O=C(NCCNc1ncccn1)C1CCN(c2ncccn2)CC1`, the Percent Effect was -4.14% in test [1]; 10.8% in test [2]; -3.16% in test [3]; 5.87% in test [4]; 7.71% in the test with Trypanosoma cruzi; -4.62% in test [5]. Further, the Percent Effect in [6] was 5.57%; in the test filed under Homo sapiens it was 26.3%; in test [7], -10.9%; in [8] it was 13.4%; in test [9], 1.05%.
On to `CC(C)OCCOCc1cccc(NC(=O)NCc2ccccn2)c1`, for which the Percent Effect is -5.4% in test [1]; 10.4% in test [2]; 0.256% in test [3]; 12% in [4]; 6.79% in the test with Trypanosoma cruzi; -24.8% in test [5]. The Percent Effect in test [6] was 19.3%; in the test filed under Homo sapiens it was -1.08%; in [7], 2.15%; in [8] it was 8.64%; in test [9], -6.3%.
